Assay results as given in ChEMBL document CHEMBL1156829.
Several values for one entry are separate records, joined by “and”; a condition that tells them apart may be missing. Identical values can stand only once. Whole data set: some 5,400 compounds, median “IFI” near 2, cut for the highest 2% near 22. The sample as a whole holds a higher share of the highest values than the screen did.

Assay: NOVARTIS: Inhibition Frequency Index (IFI) - the number of HTS assays where a compound showed > 50% inhibition/induction, expressed as a percentage of the number of assays in which the compound was tested.
Format: functional

| SMILES | IFI |
| --- | --- |
| COc1cccc2c1C(=O)C1C(O)=C3C(=C(O)C1C2=O)CC(O)(C(C)=NN=C1CC(C)(C)N(O)C(C)(C)C1)CC3OC1CC(C)(N)C(O)CO1 (stereo not given) | 21.4% |
| O=C(C[n+]1cc(-c2ccccc2)n2c1CCC2)c1ccc(C2CCCCC2)cc1 | 12.5% |
| CC[n+]1c(/C=C/c2ccc(Cl)cc2)ccc2ccccc21 | 4.84% |
| Cc1ccc2ncnc(Nc3cccc(C(F)(F)F)c3)c2c1 | 4.41% |
| COc1ccc(CN2CCOc3ccc(C(C)(O)CN(C)C)cc3C2)cc1C (stereo not given) | 0% |
| CC[n+]1c(/C=C2\Sc3ccc(C)cc3N2CCO)ccc2ccccc21 | 15.4% |
| COc1cccc2c1C(=O)c1c(O)c3c(c(O)c1C2=O)C[C@](O)(C(C)=O)C[C@@H]3O[C@H]1C[C@@H](N)[C@H](O)[C@H](C)O1 | 19.7% |
| CCN1/C(=C/c2ccc3ccccc3[n+]2CC)Sc2sc3ccccc3c21 | 18.3% |
| CN(C)c1ccc(-c2cc(-c3ccccc3)[s+]c(-c3ccccc3)c2)cc1 | 31.4% |
| C1=C(c2ccc(CN3CCCCC3)cc2)N2CCN=C2c2ccccc21 | 2.98% |
| COc1cc(NC(C)CCCN(Cc2ccc(F)cc2)C(=O)CCc2ccccc2)c2ncccc2c1 (stereo not given) | 1.71% |
| CCCCc1c(C)nc2c(OC)cccc2c1O | 0% |
| CCN1/C(=C/c2cccc[n+]2C)C=Cc2cc(C)ccc21 | 15.4% |
| COc1ccc(C2=C(c3ccc(OC)cc3)C3(c4ccccc4)C(=O)C2(c2ccccc2)C2C(=O)N(c4ccc(F)cc4)C(=O)C23)cc1 (stereo not given) | 0% |
| COc1ccc(-c2nc(NC(=O)CS(=O)(=O)c3ccccc3)sc2C)cc1 | 0% |
| CCOC(=O)c1c(C)[n+](-c2ccc(C)cc2)c(CC)c2cc(OC)c(OC)cc12 | 2.29% |
| COc1nc(C)nc(NC(=O)NC(=O)c2c(OC)ccc([N+](=O)[O-])c2OC)n1 | 2.61% |
| O=C(Cc1cccs1)N1CCN(c2ccccn2)CC1 | 2.35% |
| CCN1/C(=C\C=C\C2=[N+](C)c3ccccc3C2(C)C)N(c2ccccc2)c2ccccc21 | 28.6% |
| c1ccc(Oc2ccc(Nc3nc4nonc4nc3Nc3ccc(Oc4ccccc4)cc3)cc2)cc1 | 0% |
| O=C(C[n+]1cc(-c2ccc(Cl)cc2)n2c1CCC2)c1ccc(C2CCCCC2)cc1 | 27.5% |
| CC(NCc1ccccc1)c1cc(Cl)ccc1O (stereo not given) | 0% |
| COc1ccc(/C=C(/C#N)C(=O)Nc2cccc3ccccc23)cc1 | 0% |
| Cc1oc2c(c1C(=O)NCc1cccnc1)C(=O)c1ccccc1C2=O | 17.5% |
| C=CCSc1oc(-c2ccco2)nc1[P+](c1ccccc1)(c1ccccc1)c1ccccc1 | 23.1% |

| SMILES | IFI |
| --- | --- |
| CCCCN(CCCC)[P+](N(CCCC)CCCC)(N(CCCC)CCCC)N(CCCC)CCCC | 27.3% |
| c1ccc(C2=NN(c3ccccc3)C(c3ccc4c(c3)OCO4)N2c2ccc(N3CCOCC3)cc2)cc1 (stereo not given) | 23.1% |
| CCN1C(=Cc2sc3ccc(O)cc3[n+]2CC)C=Cc2cc(C)ccc21 | 15.4% |
| COc1ccc2c(c1)[nH]c1c(N3CCN(C(c4ccccc4)c4ccccc4)CC3)ncnc12 | 8.77% |
| CCN1/C(=C/c2ccc3ccccc3[n+]2CC)C=Cc2ccccc21 | 22.7% |
| CCCCNC(=S)N(Cc1cccs1)Cc1cc2cc(C)ccc2[nH]c1=O | 1.82% |
| CN1CCc2c(sc3nc(SCc4ccc(F)cc4)n(-c4ccccc4)c(=O)c23)C1 | 2.5% |
| c1ccc(-c2cc(N3CCOCC3)nc(-c3ccccn3)n2)nc1 | 15.4% |
| c1cc2cc(CN3CCc4nc(N5CCCCC5)sc4C3)ccc2[nH]1 | 4.17% |
| CCC(=O)N1CCc2cc(Br)cc(S(=O)(=O)N3CC(C)CC(C)C3)c21 (stereo not given) | 0% |
| CCN1C(=Cc2ccc3ccccc3[n+]2CC)C=Cc2sc3ccccc3c21 | 31.4% |
| N#C/C(=C\C=C\c1ccc([N+](=O)[O-])o1)c1nc2ccccc2[nH]1 | 28.6% |
| CCOC(=O)c1cnc2cc(OCC(C)C)c(OCC(C)C)cc2c1O | 0.649% |
| CC1=C(CO)C(=O)O[C@@H]([C@@H](C)[C@H]2CC[C@H]3[C@@H]4C[C@H]5O[C@]56[C@@H](O)C=CC(=O)[C@]6(C)C4CC[C@]23C)C1 (stereo not given in full) | 32.1% |
| CCN1/C(=C/c2ccc3ccccc3[n+]2CC)Sc2c1ccc1ccccc21 | 24.1% and 14.3% |
| CCCCN(C)Cc1cc(-c2cccc(OC)n2)ccc1O | 3.42% |
| CCOC(=O)C1=C(C)NC2=C(C(=O)C(C(=O)OCC)C(c3ccccc3OC)C2)C1c1sccc1C (stereo not given) | 3.49% |
| CCN1/C(=C/c2cccc[n+]2C)C=Cc2ccc(C)cc21 | 7.79% |
| COCCN1C(=O)c2ccccc2C(C(=O)Nc2cccc(C(F)(F)F)c2)C1c1cccs1 (stereo not given) | 9.09% |
| CCC(/C=C1\Sc2ccc(OC)cc2N1CCCS(=O)(=O)O)=C\c1sc2ccc(OC)cc2[n+]1CCCS(=O)(=O)O | 22.7% |
| CCCCCC[n+]1ccccc1C=Cc1ccc(N(C)C)cc1 | 27.6% |
| Cc1cc(S(=O)(=O)NC(Cc2ccc([N+](=O)[O-])cc2)C(=O)O)c(Cl)cc1Cl (stereo not given) | 1.03% |
| COc1cc(NC(C)CCCN(Cc2ccc(Cl)cc2)C(=O)Nc2cccc(C(F)(F)F)c2)c2ncccc2c1 (stereo not given) | 2.7% |
| CC(=O)Nc1c(NCc2ccccc2)c2ccccc2sc1=O | 2.17% |
| Clc1ccccc1Nc1nc2nonc2nc1Nc1cccc(Br)c1 | 15.4% |

| SMILES | IFI |
| --- | --- |
| CC(C)NC(=O)c1ccc2c(c1)N=C(c1ccccc1)N(C1CC1)C2 | 2.47% |
| Oc1ccccc1-c1nc2sc(-c3ccccc3O)nc2s1 | 11% |
| CN[C@H]1C[C@@H]2O[C@](C)([C@H]1O)n1c3ccccc3c3c4c(c5c6ccccc6n2c5c31)C(=O)NC4 | 46.2% |
| O=C(CSc1oc(-c2ccc(Cl)cc2)nc1[P+](c1ccccc1)(c1ccccc1)c1ccccc1)c1ccccc1 | 21.4% |
| COc1cc2c(-c3cc(Br)ccc3O)nc3c(c(-c4ccccc4)nn3-c3ccccc3)c2cc1OC | 3.03% |
| Cc1ccc(Nc2nc3c(N)nnc(N)c3nc2Nc2ccc(C)cc2)cc1 | 2.98% |
| Cc1ccc(-c2c3c4n(c(-c5ccc(Cl)cc5)cn4c2C(=O)Nc2ccccc2Cl)CCCC3)cc1 | 6.06% |
| Cc1ccc(-c2c[n+](-c3ccccc3)c3n2CCCS3)cc1 | 7.69% |
| CC[n+]1c(/C=C2\Sc3cc(C)ccc3N2CCO)ccc2ccccc21 | 15.4% |
| COc1ccc(-c2cc(C3CCN(c4nc(N)c5cc(OC)c(OC)cc5n4)CC3)n[nH]2)cc1OC | 7.41% |
| CCN1/C(=C/C=C/C2=[N+](C)c3ccc(C)cc3C2(C)C)C=Cc2ccccc21 | 28.6% |
| CC(C)(C)CC(=O)NCc1ccc(OC2CCN(CC(c3ccccc3)c3ccccc3)CC2)cc1 | 7.04% |
| O=C(NN=CC(Br)=Cc1ccccc1)c1ccc(F)cc1 | 0% |
| Cc1oc2c(c1C(=O)NCC1CCCO1)C(=O)c1ccccc1C2=O (stereo not given) | 17% |
| CCN1/C(=C/c2cccc[n+]2C)Sc2ccc(OC)cc21 | 15.4% |
| Oc1c(C(Nc2ccccn2)c2cccc(Cl)c2Cl)ccc2cccnc12 (stereo not given) | 15.4% |
| CN1c2ccccc2N(C)C1c1ccc2c(c1)OCO2 | 0.621% |
| CC1CNC2C(C)C3C(CC4C5CCC6CC(N)CCC6(C)C5CCC43C)OC2(O)C1 (stereo not given) | 5.26% |
| CCN1C=C(c2ccc(C)cc2)S/C1=C\c1sc2ccccc2[n+]1C | 14.7% |
| CCCCCc1ccc(OCCOCC[n+]2ccccc2)c(CCCCC)c1 | 4.54% |
| Cc1cc(C)c2cc(CN(CCN(C)C)C(=S)NCCCN(C)C)c(=O)[nH]c2c1 | 3.12% |
| CCCC(=O)N1CCN(c2nc(Cc3ccccc3)c3c(c2C#N)CC(C)(C)OC3)CC1 | 4.54% |
| CC1CCCCN1CCCNc1ncc(C(=O)NCCc2ccccc2)c(NCC2CCCO2)n1 (stereo not given) | 3.81% |
| CC[n+]1c(C=C2C=CN(c3ccc(Cl)cc3)C=C2)ccc2ccccc21 | 15.4% |
| CCN1/C(=C/c2cccc[n+]2C)C=Cc2ccccc21 | 8.33% |

| SMILES | IFI |
| --- | --- |
| Cc1ccc(-c2cc(C(=O)OCC(=O)c3cccc([N+](=O)[O-])c3)c3cc(C)ccc3n2)cc1 | 0% |
| C[n+]1c2ccccc2nc2ccc(NCCc3cnc[nH]3)cc21 | 15.4% |
| CC(C)(C)c1ccc(-c2c[n+](-c3ccccc3)c3n2CCCS3)cc1 | 23.1% |
| COCCOC(=O)C1=C(C)NC2=C(C(=O)CC(c3ccc(OC)c(OC)c3)C2)C1c1ccccc1Cl (stereo not given) | 2.33% |
| CCOC(=O)C1=C(CC)NC2=C(C(=O)CC(C)(C)C2)C1c1ccccc1F (stereo not given) | 4.6% |
| O=C1CCC(c2ccc(Cl)c(Cl)c2)c2ccc(O)cc21 (stereo not given) | 0% |
| COc1ccc(NC(=O)CCCCCn2c(SCc3cc(=O)oc4cc(O)ccc34)nc3ccsc3c2=O)cc1 | 0% |
| CN(C)c1ccc(/C=C/c2cccc(/C=C/c3ccc(N(C)C)cc3)[n+]2C)cc1 | 25% |
| Oc1c2c(nc3cc(-c4ccccc4)nn13)CCCC2 | 7.14% |
| O=S(=O)(c1ccccc1)N1CCN(CC2CNCCO2)CC1 (stereo not given) | 1.41% |
| COc1ccc(-c2c[n+](CC(=O)c3ccc(Cl)cc3)c3n2CCC3)cc1 | 5% |
| COc1ccc2nc3cc(Cl)ccc3c(NCCN(CCN)CCN)c2c1 | 14.5% |
| c1cn2c(-c3ccc(N4CCOCC4)cc3)cnc2c(NCc2ccc3c(c2)OCO3)n1 | 0% |
| CN1C=CC(=Cc2sc3ccccc3[n+]2C)C=C1 | 0% |
| CC[n+]1c(/C=C2\Sc3ccccc3N2CCO)ccc2cc(C)ccc21 | 6.35% |
| CC1CCN(S(=O)(=O)c2ccc(C(=O)Nc3sc4c(c3C(N)=O)CCN(C)C4)cc2)CC1 | 0% |
| O=C(NC(=C(Cl)Cl)[P+](c1ccccc1)(c1ccccc1)c1ccccc1)c1ccc(F)cc1 | 27.3% |
| CCS/C(Cl)=C(/NC(=O)c1ccccc1)[P+](c1ccccc1)(c1ccccc1)c1ccccc1 | 3.57% |
| FC(F)(F)c1cccc(Nc2nc3nonc3nc2Nc2ccc(Cl)cc2)c1 | 22.7% |
| COc1ccc(-c2nc(CN3CCCCC3)ccc2O)cc1 | 0% |
| FC(F)(F)c1cccc(Nc2nc3nonc3nc2Nc2ccc(Br)cc2)c1 | 22.2% |
| CC(C)(C)c1ccc(CNC(=O)C(Cc2ccc(O)cc2)c2ccccc2)cc1 (stereo not given) | 0% |
| CCN(CC)c1scc(-c2ccc(Br)cc2)[s+]1 | 7.69% |
| COc1cc2nc(Nc3ccc(F)cc3)nc(N)c2cc1OC | 0% |
| CCN1C=Cc2ccccc2/C1=C\c1ccc2ccccc2[n+]1CC | 23.6% |
